Most compounds without a hit are left out; they make up all but 12% or so of the library.
G9a inh – qHTS Assay for Inhibitors of Histone Lysine Methyltransferase G9a | Potency, µM (top dose mostly 102 µM), hits mostly inhibitors | Histone-lysine N-methyltransferase EHMT2 (Homo sapiens), Q96KQ7 | G9a H3K9 monomethylation, AlphaScreen, 2 h | 350,000 tested, 8.8% active; also: nearly all actives have a fitted effect of over 75% in size
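Methyltransferase reactions run at room temperature for 2 h (20 nM enzyme, 500 nM biotin-H3K9 peptide, 20 uM SAM) after a 15 min compound preincubation; product detected by AlphaScreen beads and anti-H3K9me1 antibody.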
HP1b chromo inh – HTS for Inhibitors of HP1-beta Chromodomain Interactions with Methylated Histone Tails; AID 540317, 2011; AlphaScreen HP1-beta / biotin-H3K9me3 peptide binding; Potency, µM (series often up to 114 µM), actives largely listed as inhibitors; 390,000 tested, 0.56% active; also: nearly all actives have a fitted effect of over 70% in size
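Compound inhibition of the preformed complex between 50 nM HP1-beta and 50 nM biotinylated H3K9me3 peptide was read by AlphaScreen. Buffer was PBS pH 7.4 with 0.01% Tween-20. Incubations ran 30 min at room temperature, with 10 ug/mL donor/acceptor beads.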
PLK1 PBD inh – qHTS for Inhibitors of PLK1-PDB (polo-like kinase 1 - polo-box domain): Primary Screen | 360,000 tested, 2.8% active | Potency, µM, most hits filed as inhibitors | Plk1 PBD binding of FITC phosphopeptide, fluorescence polarization | Serine/threonine-protein kinase PLK1 (Homo sapiens), P53350; also: series mostly up to about 57 µM; nearly all actives have a fitted effect of over 65% in size
JMJD2A Tudor inh – qHTS Assay for Inhibitors of JMJD2A-Tudor Domain; 390,000 tested, 4.4% active; Potency, µM (top dose mostly 114 µM), hits mostly inhibitors; AlphaScreen JMJD2A-Tudor / H3K4me3 peptide binding; AID 504339, 2011; Lysine-specific demethylase 4A (Homo sapiens), O75164; also: nearly all actives have a fitted effect of over 50% in size
BAZ2B block – qHTS Assay for Inhibitors of BAZ2B | Bromodomain adjacent to zinc finger domain protein 2B (Homo sapiens), Q9UIF8 | AlphaScreen BAZ2B-H3K14Ac peptide displacement | Potency, µM (top dose mostly 114 µM), hits mostly inhibitors | 360,000 tested, 4.4% active; also: nearly all actives have a fitted effect of over 60% in size
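Complex of BAZ2B and biotin-H3K14Ac (50 nM apiece) forms over 30 min at RT, then faces library compounds up to 110 uM for another 30 min; AlphaScreen beads added, 20 min dark incubation, luminescence read.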
Sfp PPTase inh – qHTS Assay for Inhibitors of Bacillus subtilis Sfp phosphopantetheinyl transferase (PPTase). Biochemical Sfp PPTase activity, qHTS. AID 1490, 2009. 310,000 tested, 3.5% active. Potency, µM, usual class: inhibitors;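 also: the enzyme is Sfp with the accession as filed and its product quenches rhodamine fluorescence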
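After 15 min at room temperature with compound, 15 nM Sfp received 5 uM rhodamine-CoA plus 12.5 uM BHQ-2-ybbR (50 mM Hepes pH 7.6, 10 mM MgCl2). Rate came from the fluorescence difference over 30 min, ex 525/em 598 nm.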
Of the large screens only hits and unclear results are named; the others gave an inactive call. Calls follow the shape of the dose curve; as a rule, active = well fitted curve in the direction sought with a large enough effect; inconclusive = small, poorly fitted or top-dose-only effect, or another doubt; inactive = no such curve, though single readings can be large; an effect the other way counts as inactive or inconclusive.

COc1ccc(Cl)cc1NC(=O)CN1C(=O)NC(Cc2c[nH]c3ccccc23)C1=O (stereo not given)	none (no result: G9a inh, BAZ2B block, Sfp PPTase inh)
C=CCN1C(=O)[C@@H]2Cc3c([nH]c4ccccc34)C(c3ccc(O)cc3)N2C1=S (stereo not given in full)	G9a inh 45µM, JMJD2A Tudor inh inconclusive, BAZ2B block inconclusive
CC(OC(=O)c1cccc(-n2cnnn2)c1)C(=O)Nc1ccccc1F (stereo not given)	G9a inh 50.1µM (no result: Sfp PPTase inh)
Cc1ccc(-c2nn(-c3ccccc3)cc2CNCc2ccccc2)cc1	Sfp PPTase inh 18µM (no result: G9a inh)
COc1cc(NS(C)(=O)=O)ccc1Nc1c2ccccc2nc2ccccc12	G9a inh 12µM, JMJD2A Tudor inh inconclusive, BAZ2B block inconclusive
Cc1cc(C)c2c(N)c(C(=O)NCc3ccco3)sc2n1	G9a inh 10µM
CC(=O)SC[C@@H](Cc1ccccc1)C(=O)NCC(=O)OCc1ccccc1	none (no result: HP1b chromo inh, PLK1 PBD inh, JMJD2A Tudor inh, BAZ2B block)
CCC1(C)Cc2c(sc3nc(NC)n(C)c(=O)c23)CO1 (stereo not given)	G9a inh 31.6µM, JMJD2A Tudor inh inconclusive, BAZ2B block inconclusive, Sfp PPTase inh inconclusive
O=C1SC(Cc2ccccc2)C(=O)N1c1ccccc1 (stereo not given)	none
CC(C)Cn1c(=O)[nH]c2ccccc21	none
COc1ccc(-c2csc(/C(C#N)=C(\O)CSc3nccn3C)n2)cc1OC	G9a inh 45µM, BAZ2B block 50µM, Sfp PPTase inh inconclusive
O=C(Cn1cnc2c(nnn2Cc2ccccc2)c1=O)Nc1ccc2c(c1)OCCO2	none (no result: G9a inh)
O=C(CS(=O)(=O)c1c[nH]c2ccccc12)N1CCc2ccccc21	G9a inh inconclusive
Fc1cccc(COc2ccccc2CNc2ccccc2)c1	none
O=C(c1ccncc1)N1CCC2(CC1)CN(c1ccncc1)C2	none (no result: HP1b chromo inh, PLK1 PBD inh, JMJD2A Tudor inh, BAZ2B block)
COCCn1nnnc1CN1CCC(O)(c2cccc(C(F)(F)F)c2)CC1	G9a inh 79µM
O=C(Nc1ccc(F)c(Cl)c1)c1cc(S(=O)(=O)N2CCCc3ccccc32)ccc1F	none (no result: PLK1 PBD inh, Sfp PPTase inh)
Cn1c(C(=O)NCc2ccc(Cl)cc2)cc2c(=O)n(C)c3ccccc3c21	none (no result: PLK1 PBD inh, Sfp PPTase inh)
COc1ccc(-c2nsc(NC(=O)c3oc4cc(C)c(C)cc4c3C)n2)cc1	none (no result: PLK1 PBD inh, Sfp PPTase inh)
Cc1ccc(NC(=S)NNS(=O)(=O)c2ccc3ccccc3c2)cc1Cl	HP1b chromo inh inconclusive, PLK1 PBD inh 18.9µM, JMJD2A Tudor inh inconclusive
CCOC(=O)c1c(CC(C)C)csc1NC(=O)CCl	HP1b chromo inh inconclusive, PLK1 PBD inh 3µM
COc1ccc(-c2csc(Nc3ccccc3)n2)cc1	HP1b chromo inh inconclusive, BAZ2B block inconclusive
CCCCc1nc2c(c3c1C[C@H](C)OC3)CN(C(=O)Cc1cccc(OC)c1)CC2	none (no result: G9a inh, HP1b chromo inh, PLK1 PBD inh, JMJD2A Tudor inh, BAZ2B block)
CC1CN(C(=O)Nc2cccc(Cl)c2)C2(CCCCCC2)O1 (stereo not given)	none
CC1CCc2c(sc3ncnc(SCC(=O)Nc4ccc(C(=O)O)cc4)c23)C1 (stereo not given)	PLK1 PBD inh 60µM
COc1ccccc1N1CCN(S(=O)(=O)c2c(C)nc3sc(C)c(C)n3c2=O)CC1	none (no result: PLK1 PBD inh, Sfp PPTase inh)
O=C(Nc1nc2c(s1)CN(Cc1ccccc1)CC2)c1c(F)cccc1F	G9a inh 8.91µM, PLK1 PBD inh 21.2µM, JMJD2A Tudor inh 50.1µM (no result: BAZ2B block)
Cc1cc(NC(=O)C(C)SCC(=O)OCC(=O)N(C)c2ccccc2)no1 (stereo not given)	none (no result: Sfp PPTase inh)
CCOC(=O)Cc1cc(=O)c2c(=O)n(-c3ccccc3)[nH]c2[nH]1	JMJD2A Tudor inh inconclusive
Cc1cc(C(=O)OCC(=O)N2CCOCC2)c(C)n1-c1ccccc1	none (no result: G9a inh, BAZ2B block, Sfp PPTase inh)
CCCCCc1ccc(CC(=O)O)cc1	none
COC(=O)C1CCN(C2CN(Cc3ccc([N+](=O)[O-])cc3)S(=O)(=O)C2)CC1 (stereo not given)	none (no result: G9a inh, HP1b chromo inh, JMJD2A Tudor inh, BAZ2B block, Sfp PPTase inh)
COc1ccc(C2(CNS(=O)(=O)c3ccccc3)CCOCC2)cc1	none
CCCCN1C(=O)Cc2c1nc(N)c1c(N)nc(N(CCC)CCC)c(C#N)c21	G9a inh 39.8µM, HP1b chromo inh inconclusive
